# SSB-PriA inh = inhibitors of Klebsiella pneumoniae PriA binding to SSB C-terminal tail, primary screen, biochemical, AlphaScreen; inhibition, % at 33 µM; AID 1272365, 2023; PriA–SSB C-terminal tail interaction (Klebsiella pneumoniae); AlphaScreen SSBct-PriA binding, biotinylated peptide; 0.6% of 430,000 active; in the data active = inhibition mostly above about 37%, no sharp cut-off; inactive = mostly below about 20%;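 note: plate controls were negative control peptide for no effect and reference peptide for full effect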
# BoNT-A LC inh2 = BoNT/A light chain protease inhibitors, primary screen, biochemical, flow cytometry, MLPCN library. inhibition, % at 10 µM. 0.17% of 360,000 active. multiplex microsphere protease substrate cleavage. Botulinum neurotoxin type A light chain protease (Clostridium botulinum A str. ATCC 3502). AID 588499, 2011; note: plate controls were buffer without enzyme for full effect and enzyme alone for no effect
# Anthrax LF prot = Bacillus anthracis LF protease inhibitors, primary screen, biochemical, multiplex microsphere, MLPCN library | Lethal factor (Bacillus anthracis), P15917 | multiplex microsphere protease cleavage assay | inhibition, % at 10 µM | 0.12% of 360,000 active; note: plate controls were buffer without enzyme for full effect and enzyme alone for no effect
# Autofluor counter = flagged as autofluorescent in microsphere protease counterscreen | compound autofluorescence counterscreen, microsphere flow cytometry; active compounds read high | AID 624483 | fluorescence intensity (no concentration beside the values) | 3.1% of 360,000 active; in the data active = fluorescence intensity above about 16000; inconclusive = no clear call, values can overlap the other calls
# BoNT-F LC inh = BoNT/F light chain protease inhibitors, primary screen, biochemical, flow cytometry, MLPCN library. Botulinum neurotoxin type F light chain protease (Clostridium botulinum). Multiplex microsphere protease cleavage assay. inhibition, % at 10 µM. 0.22% of 360,000 active. AID 588497, 2011; in the data active = inhibition above about 35%, passing the limit was not always enough; inconclusive = no clear call, values can overlap the other calls; note: plate controls were buffer without enzyme for full effect and enzyme alone for no effect
# MazF activator = activators of E. coli MazEF toxin-antitoxin RNase, primary screen, biochemical, fluorescence, uHTS; Endoribonuclease toxin MazF (Escherichia coli (strain K12)), P0AE70; FAM/BHQ RNA-DNA oligo cleavage fluorescence, 5 h; activation, % at 20 µM; 0.32% of 350,000 active; in the data active = activation above about 50%
# Target sequence (P0AE70 whole entry, looked up): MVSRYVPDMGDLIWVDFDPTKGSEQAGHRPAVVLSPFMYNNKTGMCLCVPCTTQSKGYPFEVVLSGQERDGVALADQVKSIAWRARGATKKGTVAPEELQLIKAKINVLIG
# The depositor's hits bear a star; ? = inconclusive; . = no result given. Most compounds without a hit are left out; they make up all but 3.3% or so of the library. Cut-off read from the data, not from the text of the source, unless noted: active = inhibition above about 30%; inconclusive = no clear call, values can overlap the other calls; inactive = below that.
SMILES,SSB-PriA inh,BoNT-A LC inh2,Anthrax LF prot,Autofluor counter,BoNT-F LC inh,MazF activator
CC(=O)c1ccc(N2CCN(C(=O)C3CN(S(C)(=O)=O)C3)CC2)cc1,-6,.,.,.,.,.
O=C(c1cc(Cl)ccc1Cl)N1CCc2ccccc21,-26,5,-11,3260,?,1
Cc1ccc(OCCN2C(=O)c3ccccc3C2=O)cc1,3,2,-1,22823*,0,2
CCCCn1nnc(NC(=O)COc2ccc(Cl)c(C)c2)n1,7,-6,-6,17759*,-6,-3
CC(C)C(c1nnnn1C1CCCC1)N1CCc2ccccc21 (configuration not stated),-19,6,-8,17487*,-2,8
NC(Cc1ccc(Cl)cc1Cl)=NOC(=O)c1cccs1,-12,.,.,.,.,.
NS(=O)(=O)c1ccc(CNC(=O)C23CC4CC(CC(C4)C2)C3)cc1,-8,0,-3,3115,-3,1
O=C(COC(=O)COc1ccc2ccccc2c1)NCC(F)(F)F,2,4,-6,4574,37*,16
Cc1ccc(Cl)cc1S(=O)(=O)NCCc1ccc2c(c1)CCCN2C,59*,.,.,.,.,.
CC(C)(C)C(=O)Nc1ccccc1C(=O)N1CCCC1,-13,0,-4,3805,-3,-2
O=C1Nc2ccccc2S/C1=C/Nc1cccc(Cl)c1,-8,-1,-3,9307,4,59*
COc1ccc(O)c(C2NC(CC(C)C)(C(=O)O)C3C(=O)N(Cc4ccccc4)C(=O)C23)c1 (configuration not stated),3,-1,-2,16430*,-1,-1
CC(C)(C)c1ccccc1NC(=O)c1cccnc1,-6,?,0,16565*,-3,0
CCOc1ccccc1C(=O)NCCn1nc(C2CC2)n(-c2ccccc2)c1=O,-3,.,.,.,.,.
COc1ccc(NC(=O)CSc2nc3nc(C)cc(C)c3c(=O)[nH]2)cc1OC,3,0,6,3451,5,-13
O=C(c1ccc(F)cc1)C1CCN(C(=O)N2CCOCC2)CC1,-11,-1,1,11934,-8,2
Cc1cc(C(=O)Nc2nc3ccc4sc(C)nc4c3s2)on1,-6,.,.,.,.,.
CC(C)(C)NC(=O)CSc1nnc(Cc2ccc3c(c2)OCO3)n1C1CCCCC1,-4,-2,-5,20511*,-5,-8
CC(C)Cn1c(NN)nc2ccccc21,-5,.,.,.,.,.
S=C(c1ccc(Cl)cc1)N1CCN(Cc2ccccc2)CC1,0,0,-5,4627,3,-9
O=c1c2cc(N3CCOCC3)ccc2[nH]c(=S)n1CCCN1CCCC1,-8,1,0,10120,-1,2
O=C(NCCn1ccnc1-c1ncccn1)C1c2ccccc2Oc2ccccc21,53*,.,.,.,.,.
COc1ccc(S(=O)(=O)N(C)CC(=O)N2CCC(C(N)=O)CC2)cc1Cl,-3,?,0,21013*,-5,-36
CCOC(=O)CNC(=O)CSc1nnc(C)c2cnn(-c3ccccc3)c12,-7,.,.,.,.,.
CN(C)c1cncc(OC2CCN(C(=O)c3ncccn3)C2)n1 (configuration not stated),-2,.,.,.,.,.
SMILES,SSB-PriA inh,BoNT-A LC inh2,Anthrax LF prot,Autofluor counter,BoNT-F LC inh,MazF activator
Cc1nc(-c2cccnc2)sc1C(N)=O,1,-2,-3,16867*,-9,8
CCCNC(=O)NC1CCCCCCC1,2,0,-2,2182,-6,1
Cc1ccccc1C(NC(N)=O)c1ccccc1 (configuration not stated),-13,-2,-3,16482*,-4,-21
CN(C)c1ccc2c(c1)C(=NO)c1ccccc1-2,53*,0,-4,3692,0,8
Cc1nn(-c2ccc(F)cc2F)c2c1-c1nc(N3CCCC3)ncc1CC2,-6,?,-1,23757*,-6,-5
COc1ccc(S(=O)(=O)NCc2cccnc2)cc1N(C)S(=O)(=O)c1ccc(Cl)cc1,-11,.,.,.,.,.
CCCCOc1ccc(S(=O)(=O)Nc2ccc(NC(C)=O)cc2)cc1,-7,1,-2,21764*,0,-1
Cc1cc(NS(=O)(=O)c2ccc(NC(=O)NC3CCCCC3)cc2)no1,-10,-4,-7,17035*,-5,3
CCOc1ccc(CC(=O)Nc2sc(Cc3ccccc3)c(C)c2C(N)=O)cc1OCC,6,2,3,23316*,3,-2
Cc1ccc(CN2C(=O)C=CC2=O)cc1,1,.,.,.,.,.
O=C(CCSc1ccccc1)N1CCOC(c2ccc(C(F)(F)F)cc2)C1 (configuration not stated),-6,.,.,.,.,.
O=C(CNC(=O)c1ccccc1C(F)(F)F)N/N=C\c1cccs1,4,.,.,.,.,.
CCN(C(=O)Cn1c(=O)n2nc(CCn3nc(C)cc3C)nc2c2ccccc21)c1cccc(C)c1,-9,0,-2,11098,2,2
COc1cccc2c1OC[C@@H](CO)[C@H]2N(C)C(=O)Nc1ccc(Cl)cc1Cl,-6,-7,-1,17819*,-10,-3
CCOc1ccc2c(c1)=CC(=Cc1sc(=S)n(Cc3ccco3)c1O)C(=O)N=2,4,.,.,.,.,.
COCCCn1c(NS(=O)(=O)c2ccccc2)c(S(=O)(=O)c2ccc(C)cc2)c2nc3ccccc3nc21,72*,.,.,.,.,.
CC(Oc1ccc(Cl)cc1Cl)C(=O)NC1CCSC1=O (configuration not stated),-28,-1,-4,22259*,-2,2
Clc1cccc2cccnc12,23,.,.,.,.,.
O=C(CCCN1C(=O)CCC1=O)Nc1ccccc1F,-6,4,2,22328*,4,-2
O=C(O)c1ccc(-c2cccc(Cl)c2)o1,-9,?,0,23409*,3,-7
COc1cc2ccccc2cc1C(=O)Nc1cc(C)nn1C,3,.,.,.,.,.
O=C(CSCc1ccc(F)cc1)N1CCOCC1,-8,7,-12,20026*,8,2

# Compound activity (PubChem BioAssay)
